Screens (PubChem BioAssay)
The list is not random: actives were taken first. Their share in the collection is about 4.2%.
AHR act = activators of human aryl hydrocarbon receptor | hit rate 2.5% among 320,000 | AHR-responsive luciferase reporter cells, luminescence | P35869 | activation, % at 5 µM; in the data active = activation above about 47%;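 note: 0% = vehicle wells and 100% = reference agonist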
Target sequence (P35869 whole entry, looked up): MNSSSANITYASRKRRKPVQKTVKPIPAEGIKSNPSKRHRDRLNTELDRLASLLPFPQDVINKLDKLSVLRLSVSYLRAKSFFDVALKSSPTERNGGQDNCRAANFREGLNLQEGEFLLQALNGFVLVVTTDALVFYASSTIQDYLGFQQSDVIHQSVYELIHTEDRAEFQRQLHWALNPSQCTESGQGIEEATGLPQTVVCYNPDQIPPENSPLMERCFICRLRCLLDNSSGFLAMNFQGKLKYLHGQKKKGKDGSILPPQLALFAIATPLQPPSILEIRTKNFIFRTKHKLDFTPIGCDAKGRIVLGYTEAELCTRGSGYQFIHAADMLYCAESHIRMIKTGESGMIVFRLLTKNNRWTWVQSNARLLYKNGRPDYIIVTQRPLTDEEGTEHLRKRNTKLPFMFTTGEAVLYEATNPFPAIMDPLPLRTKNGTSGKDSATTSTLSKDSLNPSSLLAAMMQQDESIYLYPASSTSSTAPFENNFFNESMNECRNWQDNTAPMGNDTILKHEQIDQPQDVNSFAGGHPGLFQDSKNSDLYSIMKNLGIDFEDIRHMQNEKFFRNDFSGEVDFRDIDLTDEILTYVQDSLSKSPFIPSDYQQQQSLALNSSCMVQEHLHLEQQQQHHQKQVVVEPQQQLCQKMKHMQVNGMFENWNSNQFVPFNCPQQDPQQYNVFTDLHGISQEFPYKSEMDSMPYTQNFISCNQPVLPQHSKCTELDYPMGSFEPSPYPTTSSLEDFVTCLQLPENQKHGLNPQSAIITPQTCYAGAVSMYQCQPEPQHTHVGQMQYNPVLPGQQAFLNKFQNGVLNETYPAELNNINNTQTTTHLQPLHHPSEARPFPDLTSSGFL
MITF TRPM1 HTS = increases MITF-driven TRPM1 promoter luciferase signal; SK-MEL-5 TRPM1-promoter luciferase, 24 h; % of positive control, neutral wells = 0; activation, % at 12.5 µM; hit rate 0.75% among 300,000;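 active = mean activation of at least 80% with every replicate also reaching 80%; inconclusive = mean reaches 80% but some replicate falls short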;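 note: 0% = neutral control wells and 100% = parthenolide positive control wells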
esBAF inh = SWI/SNF esBAF complex inhibition; hit rate 2% among 350,000; AID 602393; mouse ES cells, Bmi1-luciferase knock-in reporter, 24 h; 100% = twice the neutral-well signal; reporter increase, % at 12.5 µM; in the data active = activation above about 40%; inconclusive = no clear call, values can overlap the other calls;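 note: 0% = median of the plate's neutral control wells and 100% = double that signal; a rise in the Bmi1 reporter signal indicates esBAF inhibition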
FXN GAA850 act = frataxin GAA850 promoter activation | HEK293 lucGAA850 FXN promoter luciferase reporter, 24 h; percent of 10 µM SAHA response | activation, % at 6 µM | AID 540364 | hit rate 0.56% among 360,000;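 active = activation above the average of all compounds screened plus 3 SD, cutoff fixed separately per campaign, cut at about 7.5% in these data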;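 note: 0% = DMSO wells and 100% = 10 µM SAHA wells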
Wnt act = Wnt/beta-catenin pathway activation; hit rate 1.2% among 300,000; Wnt/beta-catenin reporter cell assay, activator, plate reader; activation, % at 9.35 µM; AID 743398; in the data active = activation above about 30%, passing the limit was not always enough; inconclusive = no clear call, values can overlap the other calls;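 note: 0% = neutral control wells and 100% = positive control wells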
Starred values were filed as active, the others as inactive; ? = inconclusive; / = not tested or not shown.

SMILES	AHR act	MITF TRPM1 HTS	esBAF inh	FXN GAA850 act	Wnt act
CC(C)c1ccc(NCCC(=O)c2cccs2)cc1	-3	44	/	-1	/
Cc1cc(C(=O)COC(=O)c2cccnc2Cl)c(C)n1C	1	19	-50	-2	15
C[C@@H]1CN([C@@H](C)CO)C(=O)c2cc(NC(=O)CCN3CCOCC3)ccc2O[C@H]1CN(C)S(=O)(=O)c1ccc(Cl)cc1	/	/	-7	/	/
COC(=O)c1[nH]c2cccc(C)c2c1NC(=O)CN1CCN(C(=O)c2ccco2)CC1	7	-12	5	0	-2
COc1cccc(-c2nc3ccccc3s2)c1	68*	10	/	3	/
CCOc1ccccc1Nc1cc(C)nc2ccccc12	/	/	1	1	-5
CC(C)NC(=O)N(C)C[C@@H]1OCCCC[C@@H](C)Oc2ccc(NS(=O)(=O)c3cn(C)cn3)cc2C(=O)N([C@H](C)CO)C[C@@H]1C	/	/	-5	/	/
C=CCNc1nc(-c2sc(NC(C)=O)nc2C)cs1	7	20	/	-1	9
CCC(C)NC(=O)c1cc(-c2ccccc2O)on1 (stereo not drawn)	-6	/	57*	5	12
C=CCn1cccc(C(=O)Nc2ccc(N(C)C)cc2)c1=O	15	/	?	-1	19
CC(=O)Nc1cccc(NC(=O)c2ccc3[nH]c(C)c(C)c3c2)c1	2	32	49*	1	5
COCC(=O)N[C@@H]1CC[C@H](CC(=O)NCc2ccccc2OC)O[C@@H]1CO	/	/	-2	/	/
CNc1cccc(-c2ccc(C(C)=O)s2)n1	/	/	53*	4	-2
Cc1ccc(CS(=O)(=O)c2ccccc2-c2nnc(-c3ccc(Cl)cc3)o2)cc1	-1	-13	-6	2	/
Fc1ccccc1/C=N/Nc1ccc(Cl)nn1	26	49	55*	3	1
COc1ccc(CCNC(=O)c2cc(-c3cccs3)on2)cc1OC	16	-39	0	16*	10
Cc1ccccc1Cn1nnc(-c2ccc3c(c2)OCO3)n1	12	70	51*	6	/
CCSc1nc2c(c(=O)[nH]1)C(c1ccncc1)C(C(=O)OC)=C(C)N2 (stereo not drawn)	15	/	-4	-1	/
O=C(CSc1ccccc1)Nc1ccc(-c2nc3ccccc3[nH]2)cc1	15	52	/	2	15
COc1ccc(/C=C2\CCCC3C2=NN(C(=O)CSc2ncn[nH]2)C3c2ccc(OC)cc2)cc1 (stereo not drawn)	1	-4	/	0	0
CC1Oc2ccccc2OC1C(=O)Nc1ccccn1 (stereo not drawn)	68*	-18	-7	1	/
Cc1csc(NC(=O)c2ccc(Br)s2)n1	13	22	57*	4	23
Cn1nc(-c2ccc(Cl)cc2)c2cc(C(=O)N3CCN(C(=O)c4ccco4)CC3)sc21	34	-20	7	0	-1
O=C(Nc1ccccn1)c1ccccc1	/	82*	26	2	26
CC(C)CCN1C(=O)c2cccc3c(N)ccc(c23)C1=O	65*	/	/	7	22
SMILES	AHR act	MITF TRPM1 HTS	esBAF inh	FXN GAA850 act	Wnt act
Cc1ccccc1S(=O)(=O)NCC[C@H]1CC[C@@H](NC(=O)C2CCCCC2)[C@H](CO)O1	/	/	4	/	/
Fc1ccc2cc(-c3cccnc3)ncc2c1	17	35	50*	2	7
CC(C)C(=O)Nc1cccc(NC(=S)NC(=O)c2cccs2)c1	48*	73	?	2	13
CCN1C(=O)S/C(=C\c2ccc(N3CCOCC3)cc2C)C1=O	0	66	55*	4	81*
O=C(C[C@H]1C[C@H]2c3cc(NC(=O)NC4CCCCC4)ccc3O[C@H]2[C@@H](CO)O1)NCC(F)(F)F	/	/	-3	/	/
C[C@H](CO)N1C[C@H](C)[C@@H](CN(C)C(=O)Nc2ccc(F)cc2)Oc2ccc(NC(=O)Cc3ccccc3)cc2C1=O	/	/	-2	/	/
C[C@@H]1CN([C@H](C)CO)C(=O)c2cc(-c3ccccc3)cnc2O[C@H]1CN(C)Cc1ccc(C(=O)O)cc1	/	/	-3	/	/
C[C@@H]1CN([C@@H](C)CO)S(=O)(=O)c2ccc(C#CCN(C)C)cc2O[C@H]1CN(C)C	/	/	2	/	/
CN(C)c1ccc(C2NC(=O)c3ccccc3N2)cc1 (stereo not drawn)	9	77	-24	4	31*
CCN(C(=O)C1=COCCO1)c1nc2c(C)cccc2s1	0	71	48*	2	-4
C/C(=N/NC(=O)c1ccccn1)c1ccco1	0	-4	-21	2	8
O=C(NNC1=Nc2ccccc2SC1)c1ccccc1F	56*	-4	/	0	-1
CCCN(C)C[C@@H]1OCCCC[C@@H](C)Oc2ccc(NS(=O)(=O)c3ccccc3)cc2C(=O)N([C@@H](C)CO)C[C@@H]1C	/	/	-5	/	/
